An excerpt weighted towards active compounds, which were near 2.7% of everything screened.
NadD block – inhibitors of S. aureus NadD, primary screen, biochemical, colorimetric, uHTS. purified NadD enzyme, colorimetric absorbance read-out. inhibition, % at 20 µM. Nicotinate-nucleotide adenylyltransferase NadD (Staphylococcus aureus N315). 360,000 tested, 0.78% active; in the data active = inhibition above about 26%
TAG inh – inhibitors of triacylglycerol accumulation, primary screen, cell-based, uHTS, fluorescence, H9c2. H9c2 cells, Nile Red lipid (TAG) fluorescence; cells loaded with 200 µM oleic acid. inhibition, % at 12.5 µM. 230,000 tested, 0.66% active. AID 651582, 2012;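 active = pattern-corrected inhibition of lipid staining of at least 50% with the nuclear-stain viability signal not falling by more than 50%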;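 also: 0% = DMSO wells and 100% = triacsin C control wells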
MPTP block – mitochondrial permeability transition pore inhibitors, primary screen, biochemical, isolated mouse mitochondria, absorbance; Ca2+ swelling absorbance, 30 min; 360,000 tested, 1.4% active; inhibition, % at 10 µM;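 active = inhibition of 50% or more, scaled per plate between neutral and stimulator controls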;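 also: 0% = DMSO wells given calcium and 100% = 1 mM EGTA wells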
aDG glyco act – activators of alpha-DG glycosylation, primary screen, uHTS, Pro5-aDG cells, AlphaScreen; AID 624168, 2012; activation, % at 10 µM; alpha-DG glycosylation AlphaScreen (IIH6); 0% Pro5, 100% B10-LARGE cell signal; 360,000 tested, 0.22% active;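 active = activation of at least 8% versus controls, or a plate z-score of at least 8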;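 also: Pro5 are CHO cells carrying HIG-tagged alpha-DG that lacks glycosylation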
MPTP counter – fluorescence retest of MPTP screen hits in isolated mitochondria, single concentration. shares compounds with MPTP block. inhibition, % at 10 µM. membrane potential, Rhodamine 123 fluorescence. 5,000 tested, 78% active; in the data active = inhibition above about 22%;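 also: 0% = DMSO vehicle and 100% = positive control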
MPTP abs DR – mitochondrial permeability transition pore inhibitors, dose response, biochemical, absorbance, uHTS hits; shares compounds with MPTP block; isolated mitochondria swelling; IC50, µM; 780 tested, 58% active; AID 651561, 2012; in the data active = IC50 below about 20 µM
MPTP counter DR – fluorescent counter-screen in isolated mitochondria, dose response, counter-screen for MPTP inhibitor project, biochemical, fluorescence, uHTS hits. shares compounds with MPTP block. isolated mitochondria counterscreen, fluorescence read-out. IC50, µM. 780 tested, 49% active. AID 651564, 2012; in the data active = IC50 below about 80 µM
* marks the source's active call; other numbers are inactive results; x = no result shown; ! = not confirmed by another sample.

SMILES	NadD block	TAG inh	MPTP block	aDG glyco act	MPTP counter	others
Cc1nn(-c2ccccc2)c(N2CCCC2)c1/C=N/O	-0.8	x	50.2*	-0.1	0.4	MPTP abs DR=>100;MPTP counter DR=>80
Cc1ccc(NS(=O)(=O)c2ccc(OCC(=O)NCC3CCCO3)cc2)cc1 (configuration not stated)	-2.1	x	-0.8	-0.2	x
Cc1cccc(NC(=O)c2nc[nH]c2C(=O)NCc2ccccc2)c1	1.4	-26.4	3.6	0.1	x
C[C@H](NC(=O)c1ncn2c1C(=O)NC[C@H]2C)C(=O)OC(C)(C)C	2.3	15.0	0.1	0.6	x
Fc1ccc([C@@H]2CCNC[C@H]2COc2ccc3c(c2)OCO3)cc1	1.4	51.7*!	97.5*	0.5	-11.2
O=C(N/N=C/c1cc(Br)cc(Cl)c1O)c1ccc2c(c1)OCO2	4.1	45.8	55.2*	0.0	65.7*
OC(CN1C2=NCCCN2c2ccccc21)c1ccc(Cl)cc1 (configuration not stated)	-3.1	3.9	0.8	0.1	x
COC(/C(=N/O)c1ccc(Cl)cc1)c1ccccc1 (configuration not stated)	-7.3	x	68.2*	2.7	75.9*
O=C(Nc1cccc(C(F)(F)F)c1)C12CC3CC(CC(C3)C1)C2	-3.8	x	63.6*	0.2	42.5*
CC1CN(C(=O)CCC(=O)NCCCN2CCN(Cc3ccccc3)CC2)c2cc(Cl)ccc2O1 (configuration not stated)	-5.9	x	-1.8	0.4	x
O=C1/C(=C\c2ccc(O)cc2)SC(=S)N1/N=C/c1ccc(O)cc1	10.7	-4.9	95.6*	-0.2	78.2*
O=[N+]([O-])c1cc(C(F)(F)F)cc([N+](=O)[O-])c1NCCNC(=S)Nc1ccc(Cl)c(Cl)c1	1.7	-4.7	75.6*	0.2	69.2*
O=C(Nc1ccccc1Br)c1cc[n+]([O-])cc1	-0.7	x	-1.4	-0.2	x
Cc1ccc(S(=O)(=O)/N=C(/Nc2ccc([N+](=O)[O-])cc2[N+](=O)[O-])c2ccccc2)cc1	3.3	-10.8	86.5*	0.7	92.1*
Cc1ccc(-c2nnn3c2nc(NCCc2ccc(S(N)(=O)=O)cc2)c2ccccc23)cc1	21.4	x	2.1	-0.2	x
c1ccc(CNc2ncnc3c2oc2ccccc23)nc1	4.0	11.2	0.6	0.3	x
CCCCCCc1cc2cc(-c3nnc(-c4ccccc4O)o3)c(=O)oc2cc1O	3.0	x	103.9*	-0.1	4.9
O=NN(C(=O)NCc1cccnc1)C1CCCCC1	-5.3	x	-0.8	-0.3	x
COC(=O)Nc1nc(C)c(C(=O)c2ccccc2)s1	-0.5	x	-7.4	-0.1	x
CCCc1nc(SCC(=O)Nc2nnc(SCC)s2)c2c(=O)n(C)c(=O)n(C)c2n1	5.6	-13.6	7.4	0.2	x
O=C(NCc1ccccc1)C1CCN(c2nc(-c3ccccc3)nc3c2CCC3)CC1	3.8	42.2	-1.4	0.3	x
CCCC#Cc1cnc2c(c1)C(=O)N([C@H](C)CO)C[C@H](C)[C@@H](CN(C)C(=O)CCN1CCCCC1)O2	9.8	3.4	0.0	-0.2	x
N#C/C(=N\Nc1ccc(S(=O)(=O)N2CCc3ccccc32)cc1)C(N)=S	23.1	-1.8	99.2*	-0.8	67.3*
O=C(NCc1ccccc1)c1ccc2c(=O)[nH]c3c(C(=O)NCC4CCCO4)sc(=S)n3c2c1 (configuration not stated)	9.9	7.2	1.1	0.3	x
OC(COc1ccc(Br)cc1)CN1CCC(Cc2ccccc2)CC1 (configuration not stated)	-1.1	x	63.6*	-0.2	-3.1	MPTP abs DR=6.28*;MPTP counter DR=33.5*
SMILES	NadD block	TAG inh	MPTP block	aDG glyco act	MPTP counter	others
CC(C)Oc1ccc(CN2CCC2(C)C(=O)NCc2cccc3ccccc23)cc1 (configuration not stated)	-1.7	-17.2	1.9	0.3	x
COC(=O)c1cccc(NC(=O)Nc2ccc(Cl)cc2Cl)c1	-7.2	-1.5	84.2*	0.2	75.3*
C=CCn1c(=O)[nH]c2cc(C(=O)N3CCN(c4cccc(Cl)c4)CC3)ccc2c1=O	13.7	x	5.6	2.1	x
O=S(=O)(NCc1ccncc1)c1ccc(F)c(F)c1	5.4	-24.3	3.4	1.7	x
O=c1cc(-c2ccc(O)cc2)oc2c(-c3c(O)cc(O)c4c(=O)cc(-c5ccc(O)cc5)oc34)c(O)cc(O)c12	19.2	x	7.5	-0.2	x
O=C(COC(=O)c1ccccc1)Nc1ncc([N+](=O)[O-])s1	13.0	-7.1	0.5	-0.1	x
CCC(NC(=O)Nc1nnc(C(F)(F)F)s1)(C(F)(F)F)C(F)(F)F	-4.2	-48.1	101.1*	-0.5	112.4*
CCCCNc1c(-c2cccc(-c3ccc(OC)cc3)c2)nc2ccc(C)cn12	1.1	6.3	56.2*	1.9	76.8*
O=C(Nc1ncc(Cc2cc(Cl)ccc2Cl)s1)c1ccc([N+](=O)[O-])cc1	13.4	11.6	50.9*	0.7	-3.9	MPTP abs DR=>100;MPTP counter DR=<2.5*
COc1cccc(-c2nc(-c3ccccc3)nc(N3CCN(C)CC3)c2C#N)c1	-10.3	11.4	1.2	0.3	x
Cc1ccc(-n2cc(CNCCCn3ccnc3C)c(-c3ccc(F)cc3)n2)cc1	-0.2	27.7	59.5*	0.0	-11.8
CCOC(=O)c1csc(NC(=O)CCS(=O)(=O)c2ccc(Cl)cc2)n1	-0.2	-0.5	2.2	1.8	x
Cc1ccc(Cl)cc1NC(=S)NCCCSC1CCCCC1	-1.7	-30.0	99.1*	0.8	91.1*
CC(C)S(=O)(=O)C1=NSC2=NC(=O)/C(=C\c3ccc(-c4ccccc4)o3)C(=N)N21	12.7	x	105.8*	0.0	68.4*
CC(C)(CNC(=S)NCCc1ccccc1)CNC(=S)NCCc1ccccc1	-8.7	7.1	80.3*	2.2	85.4*
O=C(Nc1ccc(OC(F)(F)F)cc1)Oc1ccccc1N1CCCCC1	-0.1	4.9	82.5*	-0.2	88.8*
COc1ccc(Cc2n[nH]c(=S)n2NC(=O)Nc2ccc(Cl)c(Cl)c2)cc1	-0.2	15.0	92.2*	0.0	90.2*
COCCNc1nc(NCCOC)c2sc(-c3ccccc3)cc2n1	-8.2	12.9	0.9	0.8	x
Cc1ccc(S(=O)(=O)Nc2ccc(-c3ccc4nncn4n3)cc2)cc1	-1.6	-5.4	-0.8	-0.1	x
O=C1c2ccccc2-c2cccc(NS(=O)(=O)c3ccc(C(F)(F)F)cc3)c21	-6.4	8.1	64.3*	-0.2	37.7*
CN(C(=O)c1cccc(NC(=O)Cc2cccc(NC(=O)C3CCCN(C(=O)C4CCCCC4)C3)c2)c1)C1CCC1 (configuration not stated)	3.9	19.8	-0.3	-0.1	x
O=C(COc1cccc(Cl)c1)N/N=C\c1cc2ccccc2nc1Cl	6.2	x	7.2	0.1	x
NN/C(=C\[N+](=O)[O-])Nc1ccccc1	0.5	x	2.6	0.1	x
CNC(=S)/N=C/NOCc1ccc(Cl)cc1Cl	-6.7	-11.1	101.2*	3.0	95.3*
Cc1cc(C)c2nc(N(CCCN(C)C)C(=O)c3ccc(S(=O)(=O)N4CCCCCC4)cc3)sc2c1	3.0	4.2	83.3*	1.0	-10.4	MPTP abs DR=6.37*;MPTP counter DR=>80
